Experimental data as given in PubChem BioAssay (NCATS).
Results filed as inconclusive are left out. Unmarked numbers belong to inactive results. The source made the active and inactive calls. Calls come from the whole dose curve; as a rule, active = well fitted cell-killing curve with a large enough effect; inconclusive = small, poorly fitted or top-dose-only effect; inactive = no such curve, though single readings can be large or run the other way.

Experiment: qHTS of pediatric cancer cell lines to identify multiple opportunities for drug repurposing: Primary screen for SK-N-MC cells (AID 1347093);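 for activity change, negative = cytotoxic: plate controls were DMSO neutral control for no effect and bortezomib for full effect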
Details: SK-N-MC viability, CellTiter-Glo luminescence, 48 h; series mostly up to 46 µM; activity change, negative = cytotoxic: at the top concentration
Outline: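 Metabolically active cells were quantified by ATP-dependent luminescence (CellTiter-Glo, 15 min at room temperature) following 48 h treatment. Cells had been plated at 500-1,000 per well and settled for 5 h beforehand.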
Potency is the fitted concentration of half-maximal effect.

Row | SMILES | activity change, negative = cytotoxic | Potency
1 | COc1c(N2C[C@@H]3CCCN[C@@H]3C2)c(F)cc2c(=O)c(C(=O)O)cn(C3CC3)c12 | 63.2% | –
2 | CCO[C@H](Cc1ccc(OCCc2ccc(OS(C)(=O)=O)cc2)cc1)C(=O)O | 3.2% | –
3 | CC(C)(C)NCC(O)COc1ccccc1OCC1CCCO1 (centres undefined) | 0.175% | –
4 | Cc1cc(O)c2c(O)c3c(O)cccc3cc2c1 | 0.858% | –
5 | CCC(C(=O)OCCN1CCOC(c2ccccc2)C1C)c1ccccc1 (centres undefined) | 7.33% | –
6 | O=C1[C@@H]2[C@H]3CC[C@H](C3)[C@@H]2C(=O)N1CCCCN1CCN(c2ncccn2)CC1 | 24.1% | –
7 | O=C1CC2(CCCC2)CC(=O)N1CCNCC1COc2ccccc2O1 (centres undefined) | -3.97% | –
8 | COC(=O)c1cc(S(N)(=O)=O)ccc1OC | 5.99% | –
9 | CO/N=C(\C(=O)O)c1csc(NC(=O)CCl)n1 | 11.9% | –
10 | Cc1ccc(C(=O)Oc2ccc(C(O)CNC(C)(C)C)cc2OC(=O)c2ccc(C)cc2)cc1 (centres undefined) | – | 0.001 µM (active)
11 | O=C(O)c1ccccc1Nc1cc(Cl)ccc1C(=O)O | – | 8.2 µM (active)
12 | CC(=O)OCC(=O)Nc1cc(C#N)cc(NC(=O)COC(C)=O)c1Cl | 1.89% | –
13 | O=C(O)c1ccc(OCCN2CCCCC2)cc1 | -1.59% | –
14 | CN(C)C(=O)CNC(=O)Cc1ccccc1 | -27.2% | –
15 | C[C@]12CCC(=O)C=C1CC[C@@H]1[C@@H]2[C@@H](O)C[C@@]2(C)[C@H]1CC[C@]2(O)C(=O)COC(=O)CCC(=O)O | -6.3% | –
16 | C=C(C)C(=O)OCC(O)CO (centres undefined) | -15.2% | –
17 | O=C(O)C(=O)Nc1cccc(-c2nn[nH]n2)c1 | -29.9% | –
18 | Cc1ccccc1N1CCN(CCc2nnc3n2CCCC3)CC1 | -8.12% | –
19 | OCCc1ccccc1 | -10.2% | –
20 | CN1C(=O)c2ccccc2C1=O | -19.3% [at 92.7 µM] | –

Row | SMILES | activity change, negative = cytotoxic | Potency
21 | CCCCOCCOC(=O)c1cccnc1 | 3.5% | –
22 | Nc1ccc(C(=O)N2CC3CC(CN(Cc4ccccc4)C3)C2)cc1 | -13.1% | –
23 | Cc1[nH]cnc1-c1ccc(Cl)cc1 | 5.2% | –
24 | COc1cc(C(=O)OC(COCCC(C)C)CN2CCOCC2)cc(OC)c1OC (centres undefined) | 9.76% | –
25 | C[C@H]1C[C@@H]2[C@H]([C@@H](O)C[C@@]3(C)[C@H]2CC[C@]3(O)C(=O)CO)[C@@]2(C)C=CC(=O)C=C12 | -18.4% | –
26 | CC(Oc1c(Cl)cccc1Cl)C1=NCCN1 (centres undefined) | -4.36% | –
27 | COC(=O)c1cc(Cl)ccc1OC | -14% | –
28 | Cc1ccc2ccc(Cl)cc2n1 | -13.3% | –
29 | CCCCCCCCCCCCCCCCCCN(C)C | -24.6% | –
30 | Oc1cccc2[nH]ccc12 | -5.48% | –
31 | CN(C)CCN1CCN(c2cccc(Cl)c2)C1=O | -7.89% | –
32 | Cc1ccc(C(C)OC(=O)C2(C)CCC(C(=O)O)C2(C)C)cc1 (centres undefined) | -18.2% | –
33 | N#CC1(c2ccc(F)cc2)CCC(=O)CC1 | -12.6% | –
34 | CCCCCCCCCCCCCCCC[n+]1ccccc1 | – | 5.31 µM (active)
35 | O=C(O)CNC(=O)CNC(=O)CNC(=O)CSC(=O)c1ccccc1 | -13.2% | –
36 | COc1cc(OC)nc(O[C@H](C(=O)O)C(OC)(c2ccccc2)c2ccccc2)n1 | 1.07% | –
37 | NC(=O)COCCN1CCN(C(c2ccccc2)c2ccc(Cl)cc2)CC1 (centres undefined) | -25.1% | –
38 | C1=CC2C3C=CC(C3)C2C1 (centres undefined) | -7.57% [at 92.7 µM] | –
39 | OC1(c2ccccc2)CCNCC1 | -5.36% | –
